Drawing on PubChem BioAssay AID463212 (Sanford-Burnham Center for Chemical Genomics, 2010), this text covers inhibition for 99 compounds.

Structures are written as SMILES. The campaign covered roughly 330,000 compounds. About 4,400 (1.3%) were called active. The entries come from a sample that favours actives as a whole. Unmarked numbers belong to inactive results.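 The calls were made as follows: active = growth inhibition of the mutant yeast at or above 50%; inactive = the rest.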

A short description of this assay: growth inhibition of tim23-1 ts yeast – luminescence, uHTS, primary screen (AID 463212).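 Also: temperature-sensitive mutant grown at 25 °C; plate controls were DMSO-treated mutant yeast for no effect and medium wells lacking yeast for full effect.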 The following applies: S. cerevisiae tim23-1 growth, BacTiter-Glo luminescence, 24 h; at 20 µM; stronger effect = higher value.
Take `CC1CN(C(=O)c2cc(COc3c(F)cccc3F)on2)CCN1C` (centres undefined): the inhibition is 8.91%.

As for `COc1ccc(S(=O)(=O)N2CCN(C(C)C(=O)Nc3ccc(C(C)C)cc3)CC2)cc1` (centres undefined), the inhibition was 50.6% (active). For `CCCn1nc(C(=O)NNC(=O)CCOc2ccccc2OCC)c2ccccc2c1=O`, the inhibition was -4.04%. Next, `CCCCCCCN=C(C)c1ccccc1O`: 5.76%; `Cc1ccccc1C(=O)NC(=S)Nc1ccc(N2CCN(C(=O)c3ccccc3)CC2)cc1`: -0.446%; `Cc1cccc(-[n+]2c(-c3cccc(Br)c3)[nH]c3nc4ccccc4nc32)c1`: 22.7%.

Consider `Cc1cc(Cl)ccc1C(=O)C1CCCN(C(=O)c2nonc2C)C1` (centres undefined), for which the inhibition was 41.7%. To `CCC(C)(C)n1nnnc1CN1CCN(c2nc3ccc(C)cc3cc2C#N)CC1` belongs 40.5%; to `O=C(COC(=O)c1ccc([N+](=O)[O-])cc1Cl)NC(=O)c1ccccc1`, -6.06%; to `COC(C[C@H](O)CC(=O)[C@@H](C)OCc1ccccc1)OC`, 8.93%.

As to `COc1ccc(NC(C)=O)cc1NC(=O)CN1CCN(C2c3ccccc3-c3ccccc32)CC1`, the inhibition was 26.8%.

For `Cc1ccccc1C(=O)NC(=S)NC1CC1`, the inhibition is 56.1% (active).

For the compound `CCOC(=O)C1=C(C)N(C[C@@H]2CC[C@@H](Cc3ccc(-c4ccccc4)cc3)O2)C(=O)NC1c1ccc([N+](=O)[O-])cc1` (some centres undefined), the inhibition is 34.6%. To `Cc1cccc(NC(=O)c2nc(S(=O)(=O)Cc3ccccc3)ncc2Cl)c1` belongs 75.9% (active); to `COc1cccc(N(CC(=O)NC2CCCCCC2)S(=O)(=O)c2ccccc2)c1`, 11.3%. Next, `Cc1cc(C)cc(NC(=O)N2CCCCCCC2)c1`: 27.5%; `CCc1cc(=O)oc2c(C)c(OCC(=O)N3CC[C@@]4(O)CCCC[C@H]4C3)ccc12`: 2.55%. Regarding `CCC(=O)Nc1nc(C)c(C(=O)Nc2cccc(Cl)c2)s1`, the inhibition was 57.9% (active). `CCCNC(=S)N1CCC(NC(=O)c2ccc(OC)cc2)CC1`: the inhibition is -9.98%. Next, `CC(=O)Nc1ccc(S(=O)(=O)NC2(C(F)(F)F)C(=O)Nc3c2c(=O)[nH]c(=O)n3Cc2ccccc2)cc1` (centres undefined): 3.06%.

Take `O=C(C[C@H]1C(=O)N(c2ccc(F)c(F)c2)C[C@@H]1Cc1ccccc1)Nc1ccccc1`: the inhibition is 13.5%. For the compound `CSc1ncnc2sc(C)c(C)c12`, the inhibition is -2.76%. Turning to `CC(=O)Nc1sc2c(c1C(c1cccc(F)c1)N1CCN(CCO)CC1)CCCC2` (centres undefined), the inhibition is 14.7%. For the compound `CN(C)/N=C/c1cn(-c2ccccc2)nc1-c1cccnc1`, the inhibition is 50.3% (active).

As for `CCOc1cc(/C=N/Nc2cc(C)nc3ccc(C)cc23)ccc1O`, the inhibition was 37.3%. Next, `CCOc1ccc(C(=O)CCC(=O)Nc2ccncc2)cc1`: 11.8%. To `O=C(Nc1ccccc1F)c1ccccc1-c1ccc(C(F)(F)F)cc1` belongs 16%; to `Cc1cc(OC(=O)c2c(Cl)cccc2Cl)nc(C)n1`, 23.1%. To `CC(=O)COc1ccc2c(-c3ccccc3)cc(=O)oc2c1` belongs -1.93%. Turning to `CC(Sc1nc2cc(Cl)ccc2s1)C(=O)Nc1ccc2c(c1)OCO2` (centres undefined), the inhibition was 32%. For `Cc1cccc(N2C(=O)SC(SC(=Nc3ccccc3)Nc3ccccc3)C2=O)c1` (centres undefined), the inhibition is 49.6%. Take `COc1ccc(CN(C)C(C)C(=O)NC2CCCc3ccccc32)cc1` (centres undefined): the inhibition was 24.3%. Next, `COc1ccc(-c2nc3cnccn3c2NC2CCCCC2)cc1-c1cccc(Cl)c1`: 21.6%; `CCCCC(NC(=O)c1cccc(Br)c1)C(=O)O` (centres undefined): 4.77%. Next, `Cc1cc(C)cc(C(=O)OCC(=O)NCCNC(=O)COC(=O)c2cc(C)cc(C)c2)c1`: 2.3%. To `Cc1ccoc1C(=O)Nc1cccc(Oc2ccccc2)c1` belongs 77.9% (active); to `O=C(CSc1cccc2cccnc12)N/N=C/c1cccnc1`, 52.9% (active); to `O=C(Nc1nnc(SCc2c(Cl)cccc2Cl)s1)c1cccc([N+](=O)[O-])c1`, -8.16%. As to `COc1ccc(S(=O)(=O)N2CCOCC2)cc1NC(=O)CSc1cc(C)ccc1C`, the inhibition is 7.5%. To `CCOCCOCCC(C(=O)O)P(=O)(c1ccccc1)c1ccccc1` (centres undefined) belongs 20.6%; to `CC(=NCc1ccco1)c1c(C(F)(F)F)[nH]n(-c2nc3ccccc3s2)c1=O`, 22.4%. To `N#C[C@]1(S(=O)(=O)c2ccccc2)C[C@@H]2ON=C(c3cccc(Br)c3)[C@@H]2C1` belongs 24.4%; to `Cc1cccc(/C(N)=N/OC(=O)c2ccccc2Cl)c1`, 72.9% (active); to `COc1ccc(-c2nc3cc(C)ccn3c2NC2CCCCC2)cc1SC1CCCCC1`, 52.3% (active).

In the case of `O=C1C(C=NCC2CCCO2)=C(O)c2ccccc21` (centres undefined), the inhibition is 6.49%.

`COCCNC(=O)/C(C#N)=C/c1cccc(OCc2ccccc2)c1`: the inhibition is 68.2% (active). Next, `COc1ccc(C2NC(=O)c3ccccc3N2)cc1` (centres undefined): 16.7%; `CCOc1ccc(CC(=O)NCCS(=O)(=O)N2CCN(c3ccccc3)CC2)cc1`: -7.53%; `COCCCNC(=O)C1CCN(c2ccc(N3CCOCC3)nn2)CC1`: 16.9%. To `Cc1nn(-c2ccccc2)c(Cl)c1/C=C/C(=O)c1ccc(O)cc1` belongs 50.6% (active); to `CCSc1ncnc2c(C#N)c3n(c12)CCCCC3`, 32.7%. In the case of `CNC(=O)c1nnc(Cc2ccc(Cl)cc2)o1`, the inhibition was 13.1%. Next, `COc1ccc2c(c1)C(NS(=O)(=O)OCC(Cl)(Cl)Cl)CCC2` (centres undefined): 55.4% (active). Next, `O=C(CNC(=O)C1COc2ccccc2O1)N/N=C/c1cc(Br)c(O)c(Br)c1` (centres undefined): 12.1%; `NS(=O)(=O)c1ccc(CCNC(=O)NC2CCCCC2)cc1`: 8.17%; `Nc1cc(OC(=O)c2ccccc2Br)nn1S(=O)(=O)c1ccccc1`: 37.3%. Next, `CN(C)C(=O)c1cc(Br)ccc1Cl`: -8.05%; `CC(=O)Nc1ccc(NC(=O)COC(=O)C2CCC(C(C)(C)C)CC2)cc1` (centres undefined): 32.6%; `COc1cccc(C2Nc3cccc4cccc(c34)N2)c1`: 57.5% (active).

`COc1cc(/C=C2/C(=O)ON=C2C)ccc1OCc1cccc(F)c1`: the inhibition is 52.2% (active). To `FC(F)(F)c1cccc(NC(=S)Nc2cccc(Cl)c2)c1` belongs 46.1%; to `CCNC(=O)c1cnn(-c2ccccc2)c1-c1ccccc1`, 0.114%. `COc1ccc(CNc2ncnc3ccccc23)cc1`: the inhibition is -0.028%. To `Cc1nn(C)c(C)c1CN(C(=O)CCc1nnc(Cc2c[nH]c3ccccc23)o1)C(C)C` belongs 20.5%. Next, `O=C(NCCSc1ncc(-c2ccccc2)[nH]1)c1ccco1`: -8.72%; `Cc1ccc(C(=O)OC2CCCN(C)C2)cc1` (centres undefined): -2.9%; `O=C1OC(c2ccc(Cl)cc2)=N/C1=C\c1cccnc1`: 40.9%. To `CCCSC(=S)NC1CCS(=O)(=O)C1` (centres undefined) belongs 8.59%.

As to `CC(C)(COC(=O)Nc1ccccc1)COC(=O)Nc1ccccc1`, the inhibition was 29.8%. To `C=C(C)C(=O)O[C@H]1C/C(C)=C\C(=O)/C=C(\C)[C@H](O)[C@@H]2OC(=O)C(=C)[C@@H]21` belongs 4.97%; to `CC(=O)C1=C(C)NC(=O)NC1c1ccc2c(c1)OCO2` (centres undefined), 0.126%; to `CCN(CC)C(=O)N1CCN(C(=O)c2ccc(C)cn2)CC1`, 8.95%. For `O=[N+]([O-])c1ccc(C=Nc2ccc(Cl)cc2Cl)s1`, the inhibition is 60.2% (active). To `O=C(/C=C/c1ccc(N2CCOCC2)cc1)c1ccccc1` belongs 35.2%; to `CC1CCC(NC(=O)C2c3ccccc3C(=O)N2Cc2ccc3c(c2)OCO3)CC1` (centres undefined), 9.09%. On to `CC(=O)Oc1ccc2c(c1)C(=O)c1ccccc1C2=O`, for which the inhibition was 50.2% (active). To `COc1ccc(/C(N)=N/OC(=O)Cc2ccccc2)cc1` belongs 21.8%. To `COc1ccc(OCC(=O)Nc2ccc(NC(=O)c3ccco3)c(C)c2)cc1` belongs 16.1%. Regarding `Oc1ccc(Br)cc1/C=N/Nc1ccccn1`, the inhibition was 68% (active). Next, `CCOc1ccc(N/C(N)=N/c2nc(C)c(C)c(=O)[nH]2)cc1`: 12.2%.

Regarding `O=C(COC(=O)c1ccc(O)cc1O)c1ccc2c(c1)OCCO2`, the inhibition is 59% (active).

With `O=C(NCCCN1CCOCC1)c1cc(-c2cccc(O)c2)on1`, the inhibition is -0.573%.

Turning to `O=C(CSc1ncn[nH]1)NCc1ccc2c(c1)OCO2`, the inhibition is -3.54%. Next, `CC1CCCCC1NC(=O)CCS(=O)(=O)c1cccc2nonc12` (centres undefined): 4.3%; `Cc1nc2ccccc2nc(=O)c1NNc1ccc([N+](=O)[O-])cc1`: -14.3%. To `Cc1[nH]n(C(N)=S)c(=O)c1N=Nc1ccc(Cl)cc1Cl` belongs 67% (active); to `COc1ccc(N(CC(=O)Nc2cccc3ccccc23)S(C)(=O)=O)c(OC)c1`, 6.45%; to `COc1ccc(C(=O)C(C)OC(=O)c2cccc(S(=O)(=O)Nc3c(C)n(C)n(-c4ccccc4)c3=O)c2)cc1` (centres undefined), 15.2%. Next, `Cc1ccc(C(=O)NC23CC4CC(CC(C4)C2)C3)c(Cl)c1`: 20.2%; `CCCC(C)c1nnc(NC(=O)C2CC(=O)N(c3ccc(OCC)cc3)C2)s1` (centres undefined): 16%; `COc1ccc(C2/C(=C(/O)c3ccccc3)C(=O)C(=O)N2C)c(OC)c1` (centres undefined): 12%. Turning to `Cc1cccc(C)c1NC(=O)C(c1ccccc1)N1CC(=O)Nc2ccccc21` (centres undefined), the inhibition is 21.3%.

Consider `CC(=O)Nc1ccc(N2C(=O)CC(Sc3nccc(C)n3)C2=O)cc1` (centres undefined), for which the inhibition is 10.2%. To `Cc1ccc(S(=O)(=O)N[C@@H](Cc2ccccc2)C(=O)N2CCC(C(=O)N[C@H](C(=O)O)C(C)O)CC2)cc1` (some centres undefined) belongs 0.987%; to `CC1=NN(C(=O)Cc2ccc(C)cc2)C(O)(c2cccnc2)C1` (centres undefined), -31.5%. To `Cc1ccc(OCCCCN2CCCCC2)c(Br)c1` belongs 16.7%; to `O=[N+]([O-])c1ccc2oc(-c3cccc(O)c3)nc2c1`, 29.8%; to `CCc1ccccc1NC(=O)CN(c1ccc(OC)cc1OC)S(=O)(=O)c1ccccc1[N+](=O)[O-]`, 50.4% (active). To `Cc1ccc(S(=O)(=O)NC2CCCCCC2)cc1` belongs 51.4% (active).

Usually inhibition stands for the relative decrease from the control value, in per cent.
